Measurements from article doi:10.1101/2024.03.05.583629.

target: pT7_6His-AlfaTag-HOXD13 (human, UniProt P35453 263-343); experiment: PADIT-seq; conditions: dsDNA, one strand shown
Sequence (P35453 263-343): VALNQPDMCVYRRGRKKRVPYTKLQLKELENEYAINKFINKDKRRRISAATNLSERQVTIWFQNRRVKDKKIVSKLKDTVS

Row | Sequence | binding signal [log2FC]
1 | CTCGAGGATATCAAGATCTGGCCTCGGCTACTTAAAAGGAACCTCTAGCTAGCCGACTCACTATAGGGATAATCGCCCTGAGCAAAGACC | 0.982 ± 0.0923
2 | CTCGAGGATATCAAGATCTGGCCTCGGCATGATAAAAGGAACCTCTAGCTAGCCGACTCACTATAGGGATAATCGCCCTGAGCAAAGACC | 1.61 ± 0.0749
3 | CTCGAGGATATCAAGATCTGGCCTCGGCATTTTAAATGGAACCTCTAGCTAGCCGACTCACTATAGGGATAATCGCCCTGAGCAAAGACC | 1.82 ± 0.0848
4 | CTCGAGGATATCAAGATCTGGCCTCGGCCGCTCGCGCGGAACCTCTAGCTAGCCGACTCACTATAGGGATAATCGCCCTGAGCAAAGACC | -1.03 ± 0.134
5 | CTCGAGGATATCAAGATCTGGCCTCGGCCGCCCAGTCGGAACCTCTAGCTAGCCGACTCACTATAGGGATAATCGCCCTGAGCAAAGACC | -0.955 ± 0.134
6 | CTCGAGGATATCAAGATCTGGCCTCGGCTTTTTACAAGGAACCTCTAGCTAGCCGACTCACTATAGGGATAATCGCCCTGAGCAAAGACC | 3.28 ± 0.0787
7 | CTCGAGGATATCAAGATCTGGCCTCGGCGCGTAAGCGGGAACCTCTAGCTAGCCGACTCACTATAGGGATAATCGCCCTGAGCAAAGACC | -0.575 ± 0.113
8 | CTCGAGGATATCAAGATCTGGCCTCGGCGTTTTAAGAGGAACCTCTAGCTAGCCGACTCACTATAGGGATAATCGCCCTGAGCAAAGACC | 2.61 ± 0.088
9 | CTCGAGGATATCAAGATCTGGCCTCGGCTTTTTAAGTGGAACCTCTAGCTAGCCGACTCACTATAGGGATAATCGCCCTGAGCAAAGACC | 1.17 ± 0.094
10 | CTCGAGGATATCAAGATCTGGCCTCGGCGATATAAAAGGAACCTCTAGCTAGCCGACTCACTATAGGGATAATCGCCCTGAGCAAAGACC | 1.99 ± 0.0693
